The full data set covers some 8,800 targets. This sample favours those with a hit. About 0.5% of all pairs of compound and target were hits.
What was measured:
Assay in all cases: log2 fold change, soluble protein after heating vs DMSO (PISA); higher = thermal stabilisation; K562 lysate, 10 uM; active = over 0.2 and 3.5 SD of the protein, either way, in both replicates (recomputed)
ibrutinib = compound: C=CC(=O)N1CCC[C@@H](n2nc(-c3ccc(Oc4ccccc4)cc3)c3c(N)ncnc32)C1 [ibrutinib]
How it was run: (§1)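 A 30 min treatment with 10 μM compound was applied to crude K562 extract at 1 mg/mL protein in PBS pH 7.4 with 1 mM MgCl2. Heating for 3 min spanned 48°C-58°C, after which aliquots were pooled, adjusted to 0.5% NP-40 at 4°C and spun at 21,000xg for 90 min. TMTpro 16plex LC-MS/MS of the supernatant, with channel sums equalised, gave values recorded as log-two fold change in thermal stability against solvent controls, from duplicates.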

[1] = compound: CC(=O)c1cnc2ccc(-c3cc(Cl)c(O)c(Cl)c3)nc2c1N[C@H]1CC[C@H](CN(C)C)CC1
How it was run: as §1

ralimetinib = compound: CC(C)(C)Cn1c(N)nc2ccc(-c3[nH]c(C(C)(C)C)nc3-c3ccc(F)cc3)nc21 [ralimetinib]
How it was run: as §1

[2] = compound: CC(C)(O)CC(=O)NCCn1ccc2ncnc(Nc3ccc(Oc4cccc(C(F)(F)F)c4)c(Cl)c3)c21
How it was run: as §1

[3] = compound: CC(C)C1=C2N=C(C=C(N2N=C1)NCC3=CC=CC=C3)NCCCCCCN
How it was run: as §1

[4] = compound: CC1=C(C(CC(=O)N1)C2=CC=C(C=C2)C(F)(F)F)C(=O)NC3=C(C=C4C(=C3)C=NN4)F
How it was run: as §1

[5] = compound: CC1=C(C2=C(C=C1)C(=O)C3=CC=CC=C3N2CCCN)C
How it was run: as §1

[6] = compound: CC1=C(C=C(C=C1)NC(=O)C2=CC(=CC=C2)C(C)(C)C#N)NC3=CC4=C(C=C3)N=CN(C4=O)C
How it was run: as §1

[7] = compound: CC1=C(C=C(C=C1)NC(=O)C2=CC(=CC=C2)N(C)C)NC(=O)C3=CC=C(C=C3)O
How it was run: as §1

[8] = compound: CC1=CC=C(C=C1)SC2=C3C=C(SC3=CN=C2)C(=O)N
How it was run: as §1

vemurafenib = compound: CCCS(=O)(=O)Nc1ccc(F)c(C(=O)c2c[nH]c3ncc(-c4ccc(Cl)cc4)cc23)c1F [vemurafenib]
How it was run: as §1

[9] = compound: CCCS(=O)(=O)Nc1ccc(F)c(C(=O)c2c[nH]c3ncc(Cl)cc23)c1F
How it was run: as §1

barasertib = compound: CCN(CCCOc1ccc2c(Nc3cc(CC(=O)Nc4cccc(F)c4)[nH]n3)ncnc2c1)CCOP(=O)(O)O [barasertib]
How it was run: as §1

[10] = compound: CC[C@@H]1C(=O)N(C)c2cnc(Nc3ccc(C(=O)NC4CCN(C)CC4)cc3OC)nc2N1C1CCCC1
How it was run: as §1

volasertib = compound: CC[C@@H]1C(=O)N(C)c2cnc(Nc3ccc(C(=O)N[C@H]4CC[C@H](N5CCN(CC6CC6)CC5)CC4)cc3OC)nc2N1C(C)C [volasertib]
How it was run: as §1

[11] = compound: CCn1c(C(=O)N(C2CC2)C2CC2)cc2c3c(ncn3C)c(Nc3cc(C)n(C)n3)nc21
How it was run: as §1

[12] = compound: CCn1cc(-c2ccnc3[nH]c(-c4cccc(CN(C)C)c4)cc23)c(-c2ccc(NC(=O)N(C)C)cc2)n1
How it was run: as §1

[13] = compound: CN1CCC(CNc2ccc3ncc(-c4cccc(OC(F)(F)F)c4)n3n2)CC1
How it was run: as §1

saracatinib = compound: CN1CCN(CCOc2cc(OC3CCOCC3)c3c(Nc4c(Cl)ccc5c4OCO5)ncnc3c2)CC1 [saracatinib]
How it was run: as §1

sotrastaurin = compound: CN1CCN(c2nc(C3=C(c4c[nH]c5ccccc45)C(=O)NC3=O)c3ccccc3n2)CC1 [sotrastaurin]
How it was run: as §1

Measured: log2 fold change

TYW3 (UniProt Q6IPR3)
Chain of UniProt Q6IPR3 (Q6IPR3 whole entry, looked up): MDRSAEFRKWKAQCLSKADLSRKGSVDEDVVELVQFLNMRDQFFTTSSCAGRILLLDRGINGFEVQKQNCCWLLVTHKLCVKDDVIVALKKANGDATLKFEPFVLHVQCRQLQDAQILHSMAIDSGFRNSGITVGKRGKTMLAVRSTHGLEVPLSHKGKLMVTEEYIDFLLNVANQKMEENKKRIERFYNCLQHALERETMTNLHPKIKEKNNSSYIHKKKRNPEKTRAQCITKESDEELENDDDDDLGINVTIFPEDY
inactive: ibrutinib -0.052 | [1] -0.054 | ralimetinib -0.016 | [2] -0.081 | [3] 0.043 | [4] -0.015 | [5] -0.021 | [6] 0.025 | [7] 0.01 | [8] -0.004 | vemurafenib 0.024 | [9] 0.017 | barasertib 0.017 | [10] 0.038 | volasertib -0.002 | [11] -0.02 | [12] -0.218 | [13] 0.031 | saracatinib -0.031 | sotrastaurin -0.003

TNIK isoform 4 (UniProt Q9UKE5)
inactive: ibrutinib 0.008 | ralimetinib -0.024 | [2] -0.005 | [3] 0.046 | [4] -0.013 | [5] -0.019 | [6] 0.186 | [7] -0.012 | [8] -0.068 | vemurafenib 0.002 | [9] -0.015 | barasertib -0.034 | [10] 0.025 | volasertib 0 | [11] 0.011 | [12] 0.071 | [13] 0.099 | saracatinib 0.071 | sotrastaurin 0.056
active: [1] 0.374

TRIP12 isoform 2 (UniProt Q14669)
Chain of UniProt Q14669 (Q14669 whole entry, looked up): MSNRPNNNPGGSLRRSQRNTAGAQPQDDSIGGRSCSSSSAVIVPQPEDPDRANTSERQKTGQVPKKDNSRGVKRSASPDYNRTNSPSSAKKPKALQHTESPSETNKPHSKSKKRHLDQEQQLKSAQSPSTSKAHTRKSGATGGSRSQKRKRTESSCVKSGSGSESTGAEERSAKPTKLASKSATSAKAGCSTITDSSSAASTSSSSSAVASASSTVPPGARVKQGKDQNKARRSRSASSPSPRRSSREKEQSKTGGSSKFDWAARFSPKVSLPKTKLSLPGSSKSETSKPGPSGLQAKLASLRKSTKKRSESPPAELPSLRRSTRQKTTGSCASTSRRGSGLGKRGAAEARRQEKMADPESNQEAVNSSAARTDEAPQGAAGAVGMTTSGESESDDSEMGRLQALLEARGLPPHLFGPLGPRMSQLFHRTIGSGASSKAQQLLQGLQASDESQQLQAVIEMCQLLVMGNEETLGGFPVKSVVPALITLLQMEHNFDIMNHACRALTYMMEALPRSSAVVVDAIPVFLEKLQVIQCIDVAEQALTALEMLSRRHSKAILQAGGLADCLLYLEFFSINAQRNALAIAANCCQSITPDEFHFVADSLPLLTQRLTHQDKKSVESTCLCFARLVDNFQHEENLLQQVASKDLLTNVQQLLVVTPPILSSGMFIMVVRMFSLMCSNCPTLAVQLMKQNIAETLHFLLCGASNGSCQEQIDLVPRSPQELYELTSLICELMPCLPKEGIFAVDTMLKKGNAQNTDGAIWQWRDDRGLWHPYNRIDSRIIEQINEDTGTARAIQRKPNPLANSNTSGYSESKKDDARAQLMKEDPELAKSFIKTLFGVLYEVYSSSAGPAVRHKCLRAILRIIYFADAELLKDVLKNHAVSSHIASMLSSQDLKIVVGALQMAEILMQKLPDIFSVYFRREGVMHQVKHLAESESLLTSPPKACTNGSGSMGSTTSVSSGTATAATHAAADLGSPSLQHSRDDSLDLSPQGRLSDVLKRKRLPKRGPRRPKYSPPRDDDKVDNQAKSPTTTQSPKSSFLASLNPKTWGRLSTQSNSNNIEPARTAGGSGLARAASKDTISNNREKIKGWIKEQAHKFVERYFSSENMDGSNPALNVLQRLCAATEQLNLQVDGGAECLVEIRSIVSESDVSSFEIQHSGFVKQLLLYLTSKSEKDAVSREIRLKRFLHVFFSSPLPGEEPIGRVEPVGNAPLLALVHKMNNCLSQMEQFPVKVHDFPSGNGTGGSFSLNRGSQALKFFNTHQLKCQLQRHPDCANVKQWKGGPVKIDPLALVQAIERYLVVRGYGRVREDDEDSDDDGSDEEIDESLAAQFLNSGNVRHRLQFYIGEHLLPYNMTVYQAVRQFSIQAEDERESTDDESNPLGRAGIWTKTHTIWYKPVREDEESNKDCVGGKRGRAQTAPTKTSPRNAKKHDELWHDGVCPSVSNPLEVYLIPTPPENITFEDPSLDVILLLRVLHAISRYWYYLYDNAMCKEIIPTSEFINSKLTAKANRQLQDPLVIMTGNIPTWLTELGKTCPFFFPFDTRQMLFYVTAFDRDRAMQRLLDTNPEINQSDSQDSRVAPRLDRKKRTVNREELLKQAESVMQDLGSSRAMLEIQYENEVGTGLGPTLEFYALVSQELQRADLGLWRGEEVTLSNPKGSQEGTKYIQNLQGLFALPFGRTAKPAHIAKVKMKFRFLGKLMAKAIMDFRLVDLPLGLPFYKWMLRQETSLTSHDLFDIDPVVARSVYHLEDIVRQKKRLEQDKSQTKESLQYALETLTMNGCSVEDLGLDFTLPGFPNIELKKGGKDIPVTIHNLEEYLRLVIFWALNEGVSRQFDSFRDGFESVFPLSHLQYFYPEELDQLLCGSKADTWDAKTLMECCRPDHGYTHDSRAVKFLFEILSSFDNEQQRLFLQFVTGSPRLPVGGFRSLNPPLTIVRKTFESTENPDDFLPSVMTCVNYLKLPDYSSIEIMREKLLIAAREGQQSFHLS
inactive: ibrutinib 0 | [1] -0.031 | ralimetinib 0.109 | [2] 0.044 | [3] -0.028 | [4] -0.004 | [5] 0.066 | [6] 0.058 | [7] -0.012 | [8] 0.031 | vemurafenib 0.014 | [9] 0.068 | barasertib 0.038 | [10] -0.001 | volasertib -0.028 | [11] 0.091 | [12] -0.031 | [13] 0.036 | saracatinib -0.007 | sotrastaurin 0.013

TGOLN2 isoform 7 (UniProt O43493)
Chain of UniProt O43493 (O43493 whole entry, looked up): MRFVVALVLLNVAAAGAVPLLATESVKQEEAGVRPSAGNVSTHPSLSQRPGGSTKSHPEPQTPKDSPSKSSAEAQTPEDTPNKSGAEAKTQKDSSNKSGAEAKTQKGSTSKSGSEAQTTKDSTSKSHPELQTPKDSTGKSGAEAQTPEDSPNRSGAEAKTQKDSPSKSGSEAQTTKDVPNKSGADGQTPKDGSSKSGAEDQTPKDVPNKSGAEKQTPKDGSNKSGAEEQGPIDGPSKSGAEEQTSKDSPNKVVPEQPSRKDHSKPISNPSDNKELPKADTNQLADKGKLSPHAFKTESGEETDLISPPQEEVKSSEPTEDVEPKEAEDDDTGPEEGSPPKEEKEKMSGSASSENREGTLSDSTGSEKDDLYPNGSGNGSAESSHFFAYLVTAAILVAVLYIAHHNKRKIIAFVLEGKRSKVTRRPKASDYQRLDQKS
inactive: ibrutinib -0.023 | [1] 0.013 | ralimetinib -0.065 | [2] -0.058 | [3] 0.003 | [4] 0.009 | [5] 0.005 | [6] -0.033 | [7] 0.051 | [8] -0.013 | vemurafenib 0.02 | [9] 0.023 | barasertib -0.023 | [10] 0.05 | volasertib 0.035 | [11] -0.094 | [12] -0.012 | [13] 0.036 | saracatinib -0.033 | sotrastaurin 0.06

TIMELESS (UniProt Q9UNS1)
Chain of UniProt Q9UNS1 (Q9UNS1 whole entry, looked up): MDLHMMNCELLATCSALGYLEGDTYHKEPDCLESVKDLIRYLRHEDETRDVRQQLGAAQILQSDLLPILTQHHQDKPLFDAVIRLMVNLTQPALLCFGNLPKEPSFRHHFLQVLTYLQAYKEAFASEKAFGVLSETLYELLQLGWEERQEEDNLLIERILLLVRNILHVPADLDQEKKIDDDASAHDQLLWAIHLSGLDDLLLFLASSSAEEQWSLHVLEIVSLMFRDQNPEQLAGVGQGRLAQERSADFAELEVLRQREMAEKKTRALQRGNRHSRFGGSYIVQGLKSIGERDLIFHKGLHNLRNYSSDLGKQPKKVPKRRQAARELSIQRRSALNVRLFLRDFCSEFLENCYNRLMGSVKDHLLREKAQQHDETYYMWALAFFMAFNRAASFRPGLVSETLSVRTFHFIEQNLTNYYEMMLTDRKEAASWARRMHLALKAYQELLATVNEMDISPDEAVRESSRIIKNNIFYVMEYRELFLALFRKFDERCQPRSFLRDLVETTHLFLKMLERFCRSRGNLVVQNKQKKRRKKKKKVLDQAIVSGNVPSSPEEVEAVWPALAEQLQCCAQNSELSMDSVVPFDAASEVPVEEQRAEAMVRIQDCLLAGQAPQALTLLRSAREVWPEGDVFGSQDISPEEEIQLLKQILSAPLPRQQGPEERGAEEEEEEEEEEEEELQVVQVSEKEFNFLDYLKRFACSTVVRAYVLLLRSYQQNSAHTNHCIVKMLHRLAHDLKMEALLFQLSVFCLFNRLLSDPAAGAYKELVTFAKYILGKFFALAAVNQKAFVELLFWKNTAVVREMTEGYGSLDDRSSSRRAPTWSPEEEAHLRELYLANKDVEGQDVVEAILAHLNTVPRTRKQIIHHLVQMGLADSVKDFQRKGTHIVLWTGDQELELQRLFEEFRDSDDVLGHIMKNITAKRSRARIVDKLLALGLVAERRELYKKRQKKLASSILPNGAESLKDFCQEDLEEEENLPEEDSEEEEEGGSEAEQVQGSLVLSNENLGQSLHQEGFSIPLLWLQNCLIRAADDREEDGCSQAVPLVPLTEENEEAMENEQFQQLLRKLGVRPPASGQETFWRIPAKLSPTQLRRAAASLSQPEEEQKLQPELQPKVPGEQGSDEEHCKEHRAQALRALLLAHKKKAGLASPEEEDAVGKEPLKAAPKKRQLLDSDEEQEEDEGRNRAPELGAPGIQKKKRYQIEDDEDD
inactive: ibrutinib 0.011 | [1] -0.079 | ralimetinib 0.006 | [2] -0.053 | [3] -0.01 | [4] 0.011 | [5] -0.007 | [6] -0.01 | [7] 0.029 | [8] -0.027 | vemurafenib 0.035 | [9] 0.031 | barasertib 0.039 | [10] -0.058 | volasertib 0.043 | [11] 0.013 | [12] -0.094 | [13] -0.07 | saracatinib 0.035 | sotrastaurin 0

THEMIS2 (UniProt Q5TEJ8)
inactive: ibrutinib 0.029 | [1] -0.038 | ralimetinib 0.059 | [2] -0.037 | [3] -0.009 | [4] 0.029 | [5] -0.051 | [6] -0.023 | [7] -0.042 | [8] 0.126 | vemurafenib -0.004 | [9] 0.11 | barasertib -0.052 | [10] 0.016 | volasertib 0.132 | [11] 0.015 | [12] -0.019 | [13] 0.004 | saracatinib 0.01 | sotrastaurin -0.016

TOR3A (UniProt Q9H497)
Chain of UniProt Q9H497 (Q9H497 whole entry, looked up): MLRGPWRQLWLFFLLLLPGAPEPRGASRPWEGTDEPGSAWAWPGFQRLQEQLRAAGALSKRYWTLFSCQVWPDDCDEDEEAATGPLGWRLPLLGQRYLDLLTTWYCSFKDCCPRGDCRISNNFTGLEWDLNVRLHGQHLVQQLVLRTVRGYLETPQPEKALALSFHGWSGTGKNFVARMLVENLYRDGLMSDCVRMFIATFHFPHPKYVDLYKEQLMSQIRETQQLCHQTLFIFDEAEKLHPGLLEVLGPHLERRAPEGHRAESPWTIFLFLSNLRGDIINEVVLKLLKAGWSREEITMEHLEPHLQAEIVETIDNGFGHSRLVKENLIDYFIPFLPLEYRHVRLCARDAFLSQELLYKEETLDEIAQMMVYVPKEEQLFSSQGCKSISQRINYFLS
inactive: ibrutinib 0.008 | [1] 0.023 | ralimetinib 0.002 | [2] -0.017 | [3] -0.001 | [4] 0.018 | [5] -0.022 | [6] -0.036 | [7] 0.018 | vemurafenib -0.001 | [9] -0.11 | barasertib -0.031 | [10] -0.013 | volasertib -0.05 | [11] -0.006 | [12] -0.123 | [13] 0.057 | saracatinib 0.014 | sotrastaurin 0.03
active: [8] 0.365

TUBB4B (UniProt P68371)
Chain of UniProt P68371 (P68371 whole entry, looked up): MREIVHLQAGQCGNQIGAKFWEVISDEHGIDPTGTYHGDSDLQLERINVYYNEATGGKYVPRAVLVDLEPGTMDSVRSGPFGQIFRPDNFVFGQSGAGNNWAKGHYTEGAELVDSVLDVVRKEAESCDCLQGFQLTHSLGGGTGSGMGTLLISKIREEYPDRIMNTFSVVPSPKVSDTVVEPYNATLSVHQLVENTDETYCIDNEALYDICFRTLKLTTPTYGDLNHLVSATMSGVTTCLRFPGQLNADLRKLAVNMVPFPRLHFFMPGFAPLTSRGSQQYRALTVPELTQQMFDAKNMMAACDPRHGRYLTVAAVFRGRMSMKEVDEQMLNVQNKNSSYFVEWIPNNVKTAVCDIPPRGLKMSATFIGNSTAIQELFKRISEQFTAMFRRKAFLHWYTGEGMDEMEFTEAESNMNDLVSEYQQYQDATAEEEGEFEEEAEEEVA
inactive: ibrutinib -0.012 | [1] 0.029 | ralimetinib 0.026 | [2] 0.029 | [3] 0.02 | [4] 0.011 | [5] 0.022 | [6] -0.05 | [7] 0.035 | [8] 0.018 | vemurafenib 0.006 | [9] 0.004 | barasertib -0.092 | [10] -0.032 | volasertib -0.034 | [11] 0.005 | [12] -0.134 | [13] -0.011 | saracatinib 0.03 | sotrastaurin -0.021

Source: the supplement of paper PMC10849652
